Drawing on PubChem BioAssay, this text covers z-score and composite z-score for twelve molecules.

The nature of assay [1]: E. coli DRC41 culture turbidity changes, primary screen, E. coli filamentation inducer project, strain DRC41, OD650, 48 h (AID 1152).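 Note: E. coli MC1000 strain DRC41 lacking acrAB efflux pump and sulA.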 Particulars: E. coli DRC41 (acrAB sulA), higher = more signal, called active from +8 up or from −8 down.
The nature of assay [2]: small-molecule binders of probe aLefty1, primary screen, biochemical, small-molecule microarray, 635/667 nm fluorescence (AID 1153).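 Note: score merges spot fluorescence with signal-to-noise ratio from the scanned slide images.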 Conditions: higher = more signal.
Assay [3] can be described thus: PSAC antagonists in infected red cells, primary screen, cell-based, P. falciparum Indochina, OD700, 1 h (AID 1154). Conditions: P. falciparum Indochina infected RBC osmotic lysis, higher = more signal, called active from +8 up or from −8 down.
Assay [4] in a line: PSAC antagonists in infected red cells, primary screen, cell-based, P. falciparum Indochina, OD700, 2 h (AID 1155).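 Note: lysis reports solute entry through the parasite surface anion channel PSAC; channel blockers reduce lysis of infected cells.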 Particulars: P. falciparum Indochina infected erythrocytes, osmotic lysis OD700; higher = more signal, called active from +8 up or from −8 down.
The nature of assay [5]: osmotic lysis modulators in infected erythrocytes, primary screen, PSAC antagonist project, cell-based, P. falciparum Indochina, OD700, 3 h (AID 1156). Conditions: higher = more signal, called active from +8 up or from −8 down.
A short description of assay [6]: PSAC antagonists in infected red cells, primary screen, cell-based, P. falciparum Indochina, OD700, 18 h (AID 1157). Conditions: P. falciparum Indochina infected erythrocytes, osmotic lysis OD700, 18 h; higher = more signal, called active from +8 up or from −8 down.
Assay [7] in a line: modulators of S6 phosphorylation in cells, primary screen, cell-based, A549, cytoblot, luminescence, serum-stimulated (AID 1158).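 Note: serum-stimulated A549 lung adenocarcinoma cells; signal is phosphorylated S6 detected by cytoblot immunostaining with HRP secondary.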 Particulars: A549 phospho-S6 cytoblot, 5 h, higher = more signal.
For assay [8], the target named is NADPH oxidase 2 (Homo sapiens) (UniProt P04839). Nature of the assay: NOX2-dependent H2O2 signal modulators, primary screen, NOX inhibitor project, cell-based, HEK293-NOX2, PMA-stimulated, Amplex Red fluorescence (AID 1159). Note: test concentration not given here. Conditions: 45 min, higher = more signal, called active from +8 up or from −8 down.
The target of assay [9] is NADPH oxidase 4 (Homo sapiens) (UniProt Q9NPH5). Nature of the assay: NOX4-dependent H2O2 signal modulators, primary screen, NOX inhibitor project, cell-based, HEK293-NOX4, tetracycline-induced, Amplex Red fluorescence (AID 1160). Conditions: 45 min, higher = more signal, called active from +8 up or from −8 down.
For assay [10], the target named is NADPH oxidase 5 (Homo sapiens) (UniProt Q96PH1). The experiment in a line: NOX5-dependent H2O2 signal modulators, primary screen, NOX inhibitor project, cell-based, HEK293-NOX5, Amplex Red fluorescence (AID 1161). Particulars: HEK293-NOX5, ionomycin, 45 min, higher = more signal.

Structures are written as SMILES. The source made the active and inactive calls.

Sequence of NADPH oxidase 4 (Homo sapiens) (Q9NPH5 whole entry, looked up): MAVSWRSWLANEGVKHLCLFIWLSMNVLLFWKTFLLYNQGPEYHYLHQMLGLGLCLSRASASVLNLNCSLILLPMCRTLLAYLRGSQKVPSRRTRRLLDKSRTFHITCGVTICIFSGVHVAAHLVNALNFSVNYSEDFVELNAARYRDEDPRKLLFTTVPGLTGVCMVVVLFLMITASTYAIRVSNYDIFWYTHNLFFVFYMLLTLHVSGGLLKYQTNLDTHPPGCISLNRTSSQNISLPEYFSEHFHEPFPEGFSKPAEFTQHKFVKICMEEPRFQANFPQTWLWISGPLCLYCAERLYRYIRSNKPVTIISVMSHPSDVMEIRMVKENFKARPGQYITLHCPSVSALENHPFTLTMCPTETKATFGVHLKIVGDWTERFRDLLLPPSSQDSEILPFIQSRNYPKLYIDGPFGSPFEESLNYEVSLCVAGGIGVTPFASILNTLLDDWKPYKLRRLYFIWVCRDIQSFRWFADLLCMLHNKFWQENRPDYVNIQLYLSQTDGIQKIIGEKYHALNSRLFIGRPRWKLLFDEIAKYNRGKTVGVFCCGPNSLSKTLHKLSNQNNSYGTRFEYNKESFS
Sequence of NADPH oxidase 2 (Homo sapiens) (P04839 whole entry, looked up): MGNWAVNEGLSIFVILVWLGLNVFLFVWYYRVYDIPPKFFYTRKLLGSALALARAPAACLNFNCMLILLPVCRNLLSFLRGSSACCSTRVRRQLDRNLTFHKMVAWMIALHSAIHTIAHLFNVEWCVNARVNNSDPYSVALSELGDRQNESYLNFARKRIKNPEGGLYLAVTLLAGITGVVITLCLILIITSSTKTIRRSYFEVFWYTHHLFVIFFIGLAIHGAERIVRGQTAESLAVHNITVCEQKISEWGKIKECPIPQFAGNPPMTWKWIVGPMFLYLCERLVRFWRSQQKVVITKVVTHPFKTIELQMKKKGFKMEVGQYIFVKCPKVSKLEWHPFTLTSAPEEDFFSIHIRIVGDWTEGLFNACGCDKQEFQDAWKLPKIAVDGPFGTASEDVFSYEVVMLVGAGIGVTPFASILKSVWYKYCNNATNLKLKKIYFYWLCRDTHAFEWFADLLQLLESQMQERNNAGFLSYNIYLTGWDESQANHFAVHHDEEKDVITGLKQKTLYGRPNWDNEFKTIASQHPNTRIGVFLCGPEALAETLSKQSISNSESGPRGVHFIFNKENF
Sequence of NADPH oxidase 5 (Homo sapiens) (Q96PH1 whole entry, looked up): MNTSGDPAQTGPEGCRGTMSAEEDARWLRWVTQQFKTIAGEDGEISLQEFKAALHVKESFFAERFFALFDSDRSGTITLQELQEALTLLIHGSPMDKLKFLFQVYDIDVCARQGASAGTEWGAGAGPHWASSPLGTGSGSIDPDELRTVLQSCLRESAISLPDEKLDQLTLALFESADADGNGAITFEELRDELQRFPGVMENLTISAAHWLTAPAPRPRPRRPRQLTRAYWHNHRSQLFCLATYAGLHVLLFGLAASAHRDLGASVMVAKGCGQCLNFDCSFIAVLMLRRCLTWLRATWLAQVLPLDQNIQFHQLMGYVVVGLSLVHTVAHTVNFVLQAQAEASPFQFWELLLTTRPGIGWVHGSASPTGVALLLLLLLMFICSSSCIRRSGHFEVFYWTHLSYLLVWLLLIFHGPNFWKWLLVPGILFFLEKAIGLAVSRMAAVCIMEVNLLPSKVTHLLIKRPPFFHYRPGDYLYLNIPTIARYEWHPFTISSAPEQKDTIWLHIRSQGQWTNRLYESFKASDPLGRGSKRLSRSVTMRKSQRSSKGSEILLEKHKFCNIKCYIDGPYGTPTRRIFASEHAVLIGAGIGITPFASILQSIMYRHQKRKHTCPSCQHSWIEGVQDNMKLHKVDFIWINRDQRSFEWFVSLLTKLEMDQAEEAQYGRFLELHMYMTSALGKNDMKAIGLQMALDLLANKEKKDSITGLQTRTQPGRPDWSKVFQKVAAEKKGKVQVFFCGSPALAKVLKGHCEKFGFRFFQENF

For `C=CC[C@]1(C(=O)N2CCOCC2)N=C(c2ccc(OCCCO)cc2)O[C@H]1c1ccccc1CN=[N+]=[N-]`, the z-score is 0.434 (inactive) in [1]; 27.9 (active) in assay [3]; 23.1 (active) in assay [4]; 3.57 (inactive) in assay [5]; 1.89 (inactive) in assay [6]; -0.0698 in assay [7]. For the same molecule, the z-score is 1.4 (inactive) in assay [8], 0.226 (inactive) in [9] and -1.32 in assay [10]. The composite z-score in [2] turned out to be 0.483.

Take `Cc1ccc(-c2cccc(=O)o2)cc1`: the z-score was -0.418 (inactive) in assay [1]; 5.81 (inactive) in assay [3]; 1.02 (inactive) in assay [4]; -0.657 (inactive) in [5]; 0.609 (inactive) in [6]; -0.102 in assay [7]. In addition, the z-score was 0.498 (inactive) in [8], -1.66 (inactive) in [9] and 0.12 in [10]. The composite z-score in [2] was -0.237.

For `O=C1O[C@H](c2ccccc2)[C@H](c2ccccc2)N2[C@H]1[C@@H](C(=O)N1CCN(c3ncccn3)CC1)[C@]1(C(=O)Nc3ccc(C#CCCO)cc31)[C@H]2c1ccccc1OCCO`, the z-score in [1] is 0.313 (inactive); in assay [3], 2.7 (inactive); in [4] it was 1.55 (inactive); in [5], 0.561 (inactive); in [6] it was 0.657 (inactive); in [7] it was -0.673. In addition, the z-score in [8] is 1.45 (inactive); in assay [9], 0.492 (inactive); in assay [10] it was 0.333. For the same molecule, in [2], the composite z-score is -0.012.

As to `COCCOC(=O)N1C(=O)[C@@]2(c3cc(C#CCNC(N)=O)ccc31)[C@H](c1ccc(OCCO)cc1)N1[C@H](c3ccccc3)[C@H](c3ccccc3)OC(=O)[C@H]1[C@@H]2C(=O)N1CCN(c2ncccn2)CC1`, the z-score in [1] is -0.283 (inactive); in assay [3], 4.15 (inactive); in [4] it was 1.81 (inactive); in assay [5], 0.428 (inactive); in assay [6] it was 1.05 (inactive); in assay [7] it was 0.537. For the same molecule, the z-score is 2.29 (inactive) in [8], 0.937 (inactive) in [9] and 0.877 in assay [10]. In assay [2], this molecule had a composite z-score of 0.209.

For `C=C(COC)C(=O)CC[C@H](OC(=O)c1ccccc1-c1ccccc1C(=O)O)c1ccc(OCCO)cc1`, the z-score in assay [1] is 0.146 (inactive); in assay [3], 10.5 (active); in assay [4] it was 1.72 (inactive); in [5], 2 (inactive); in assay [6], 0.626 (inactive); in assay [7], -0.0494. The values for the z-score in [8], in [9] and in assay [10] were 0.00741 (inactive), -0.221 (inactive) and -1.8, respectively. For the same molecule, the composite z-score in assay [2] was 0.134.

In the case of `COc1ccc(C#Cc2ccc3c(c2)[C@]2(C(=O)N3)[C@H](c3ccc(OCCO)cc3)N3[C@H](c4ccccc4)[C@H](c4ccccc4)OC(=O)[C@H]3[C@@H]2C(=O)N2CCN(c3ncccn3)CC2)cc1`, the z-score in assay [1] was 2.34 (inactive); in [3] it was 3.2 (inactive); in [4] it was 0.964 (inactive); in assay [5], -1.48 (inactive); in [6] it was -0.856 (inactive); in assay [7], 0.379. Besides, the z-score was 1.15 (inactive) in assay [8], 0.706 (inactive) in assay [9] and 1.34 in [10]. Besides, in assay [2], the composite z-score was found to be 0.0436.

`[N-]=[N+]=Nc1ccccc1C[C@]1(C(=O)NCCN2CCOCC2)N=C(c2ccc(OCCCO)cc2)O[C@H]1c1ccccc1N=[N+]=[N-]`: the z-score in assay [1] is 1.11 (inactive); in [3] it was 27.7 (active); in assay [4], 23.2 (active); in [5], 1.35 (inactive); in [6], 4.41 (inactive); in assay [7], 1.75. Moreover, the figures for the z-score in [8], in [9] and in assay [10] were -2.69 (inactive), 0.686 (inactive) and -1.15, respectively. Further, the composite z-score in assay [2] was 0.628.

For `Cc1ccc(S[C@]2(C(=O)O)CC(=O)N(Cc3ccccc3C(F)(F)F)[C@@H]2c2ccc(CO)cc2)cc1`, the z-score in [1] is 0.281 (inactive); in assay [3] it was 4.63 (inactive); in assay [4] it was 0.388 (inactive); in [5], 0.0934 (inactive); in assay [6], 0.231 (inactive); in assay [7], -0.854. Also, the z-score in assay [8] is 0.375 (inactive); in [9], 0.152 (inactive); in assay [10], 0.476. Further, in assay [2], the composite z-score was -0.109.

On to `CC(C)CNC(=O)[C@@]1(C)c2ccccc2C(=O)N(Cc2ccccc2)[C@H]1c1ccc(CO)cc1`, for which the z-score in assay [1] was -0.743 (inactive); in assay [3] it was 3.11 (inactive); in assay [4], 0.122 (inactive); in [5], 0.709 (inactive); in assay [6] it was 0.0589 (inactive); in assay [7], 0.11. The z-score in assay [8] was -0.912 (inactive); in assay [9] it was 0.0265 (inactive); in assay [10], -1.13. For the same molecule, the composite z-score in assay [2] is -0.16.

For the molecule `O=C1OCC=C[C@H]2OC34C=CCN(CCN5CCOCC5)C(=O)[C@H]3N(CCCCCO)C(=O)[C@@H]4[C@@H]12` (stereo not given in full), the z-score in assay [1] is -0.457 (inactive); in [3] it was 1.69 (inactive); in assay [4] it was 0.526 (inactive); in [5] it was 1.5 (inactive); in [6] it was 0.0882 (inactive); in assay [7], 2.31. Also, the z-score in assay [8] was 0.922 (inactive); in [9], 0.379 (inactive); in assay [10] it was 2.1. Further, the composite z-score in assay [2] is -0.045.

In the case of `CO[C@H]1O[C@H](CO)[C@@H](OC(=O)Nc2ccc(C(F)(F)F)cc2)[C@H](OC(=O)Nc2ccccc2)[C@H]1OC(=O)Nc1ccccc1`, the z-score is -1.41 (inactive) in assay [1]; 4.63 (inactive) in [3]; 1.22 (inactive) in assay [4]; -2.03 (inactive) in assay [5]; 0.887 (inactive) in assay [6]; 0.121 in [7]. In addition, the z-score is -5.31 (inactive) in [8], -1.39 (inactive) in assay [9] and -1.85 in [10]. In assay [2], this molecule had a composite z-score of 1.14.

For the molecule `C=CCC(OC(C)=O)[C@@H]1[C@@H](N(Cc2cc3ccccc3o2)C(=O)Cc2ccc(OC)cc2)c2cc(OCCCO)ccc2N1C(=O)c1ccc(-c2ccccc2)cc1` (stereo not given in full), the z-score in [1] is 1.26 (inactive); in [3], 2.1 (inactive); in assay [4], 0.0881 (inactive); in assay [5], 0.821 (inactive); in assay [6], 0.432 (inactive); in assay [7], 0.78. Further, the z-score is 0.125 (inactive) in assay [8], -0.964 (inactive) in assay [9] and 1.56 in [10]. Besides, the composite z-score in assay [2] was found to be 0.143.
